The results in this text go back to PubChem BioAssay (NCI).

The nature of experiment [1]: NCI Yeast Anticancer Drug Screen. Data for the rad50 strain (AID 155).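 Note: 0% = growth of vehicle-only cultures of the same strain.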 The following applies: S. cerevisiae rad50 strain growth inhibition; at 50.0 µM; hits give high values. Summed up:
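Vehicle-treated cultures provide the reference for the growth inhibition reported for compound-exposed, repair-deficient yeast.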

The nature of experiment [2]: NCI Yeast Anticancer Drug Screen. Data for the mec2-1 strain (AID 157). The following applies: S. cerevisiae mec2-1 strain, at 50.0 µM, hits give high values. In outline: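 Cells of the genetically defined mec2-1 yeast strain are incubated with test compound. Inhibition of growth is calculated against vehicle-treated controls.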
Experiment [3] in a line: NCI Yeast Anticancer Drug Screen. Data for the sgs1 mgt1 strain (AID 161).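 Note: 0% = growth of cultures given vehicle only.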 The following applies: S. cerevisiae sgs1 mgt1 strain, at 50.0 µM, hits give high values. Summed up: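 Read-out: growth inhibition vs vehicle controls. Cells: mutant yeast strain deficient in DNA damage repair.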
Experiment [4] is described as follows: NCI Yeast Anticancer Drug Screen. Data for the cln2 rad14 strain (AID 165).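 Note: 0% = growth equal to vehicle treated cultures.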 The following applies: S. cerevisiae cln2 rad14 strain, at 50.0 µM, hits give high values. In outline: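 The screen exposed genetically defined yeast (cln2 rad14) to test compounds and scored growth inhibition relative to vehicle-treated controls.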
Experiment [5] can be described thus: NCI Yeast Anticancer Drug Screen. Data for the bub3 strain (AID 167). The following applies: S. cerevisiae bub3 mutant strain, at 50.0 µM, hits give high values. Summed up: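 Mutant yeast screening strain plus compound; vehicle-treated cultures serve as the 0% inhibition reference.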
The nature of experiment [6]: NCI Yeast Anticancer Drug Screen. Data for the mlh1 rad18 strain (AID 175). The following applies: S. cerevisiae mlh1 rad18 strain growth inhibition; at 50.0 µM; hits give high values. Summed up: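 Compound-treated yeast growth, normalised to vehicle controls. Strain bears defined DNA repair mutations.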

SMILES strings stand for the structures. About 79,000 compounds went through this panel and 15% of them were active in at least one assay; those are over-represented in the sample as a whole. Values without a mark were called inactive. Active and inactive are the calls of the source. Cut-off read from the data, not from the text of the source: active = growth inhibition above about 70%; inactive = the rest.

Consider `CC(C)N(N=O)C(C)C`, for which the growth inhibition in experiment [1] is 13.7%; in experiment [2] it was -4.6%; in experiment [3], 6.85%; in experiment [4], 1.9%; in experiment [5] it was 0.95%; in experiment [6], 16.5%.

For `CN(C/C=C/CN(C)N=O)N=O`, the growth inhibition is 10.1% in experiment [1]; 2.05% in experiment [2]; 3.75% in experiment [3]; -16.9% in experiment [4]; 20.4% in experiment [5]; 1.05% in experiment [6].

For the compound `N#C[CH2][Sn]([I])([c]1ccccc1)[c]1ccccc1`, the growth inhibition in experiment [1] is -12.5%; in experiment [2], 30.4%; in experiment [3] it was 1.15%; in experiment [4] it was 72% (active); in experiment [5], -0.25%; in experiment [6] it was 1.9%.

Consider `Cc1cccc(N=Nc2ccc(N(C)C)cc2)c1`, for which the growth inhibition in experiment [1] is -8.45%; in experiment [2] it was -36.6%; in experiment [3], 2.4%; in experiment [4], -29.6%; in experiment [5] it was -8.6%; in experiment [6], -13.3%.

As for `CN(CC(N)=O)C(=O)N(CCCl)N=O`, the growth inhibition in experiment [1] was 7.8%; in experiment [2], 1.6%; in experiment [3] it was -11.5%; in experiment [4], -18.7%; in experiment [5], 1.55%; in experiment [6], -41.5%.

As for `O=P(O)(OCCc1ccccc1)Oc1ccccc1O`, the growth inhibition in experiment [1] was -6.05%; in experiment [2], -4.55%; in experiment [3], -20.7%; in experiment [4], -1.15%; in experiment [5], -10.7%; in experiment [6] it was 13.6%.

Consider `CC(C)=CC(=O)N(C)C1C2CN3CCC(O2)C13` (centres undefined), for which the growth inhibition in experiment [1] was 7.3%; in experiment [2], 14.6%; in experiment [3], 14.1%; in experiment [4] it was 43.9%; in experiment [5] it was 29.9%; in experiment [6], 21.6%.

As for `O=C1NC(=O)C(F)C(O)N1` (centres undefined), the growth inhibition was -22.8% in experiment [1]; -17.8% in experiment [2]; -6.15% in experiment [3]; -14.8% in experiment [4]; 16.1% in experiment [5]; -8.2% in experiment [6].

Consider `C/C=C1/CC(C)C(C)(O)C(=O)OCC2CCN3CCC(OC1=O)C23` (centres undefined), for which the growth inhibition in experiment [1] is 13.5%; in experiment [2], -1.75%; in experiment [3], 6.8%; in experiment [4], 8.05%; in experiment [5], 23.1%; in experiment [6] it was 18.4%.

On to `CC(C)CC(=O)[O-].N.N.N.N.N.[Co+3].[O-][Cl+3]([O-])([O-])[O-]`, for which the growth inhibition in experiment [1] is -4.85%; in experiment [2], 23.4%; in experiment [3], -19.6%; in experiment [4], 21.8%; in experiment [5], -10.1%; in experiment [6], -19.1%.

Regarding `CN1CCN(Cc2ccccc2)CC1CC#N` (centres undefined), the growth inhibition in experiment [1] is -17.3%; in experiment [2] it was -34.8%; in experiment [3], -24.1%; in experiment [4], -0.2%; in experiment [5], 2.65%; in experiment [6], -30.9%.

For the compound `COC(=O)C1=C(C)N2[C@H](C(=O)O)CO[C@@]2(C)[C@H](C(=O)OC)[C@H]1c1cccc([N+](=O)[O-])c1`, the growth inhibition in experiment [1] was 26.6%; in experiment [2] it was -8.35%; in experiment [3], 21.4%; in experiment [4] it was 4.25%; in experiment [5], 25.6%; in experiment [6] it was 22.7%.

As to `COc1ccc2c(c1)CC(CN1CCC3(CC1)C(=O)NCN3c1ccccc1)O2` (centres undefined), the growth inhibition was 76.7% (active) in experiment [1]; 57% in experiment [2]; 86.4% (active) in experiment [3]; 79% (active) in experiment [4]; 55.5% in experiment [5]; 78.5% (active) in experiment [6].

`CC1(C)N=C(N)N=C(N)N1c1ccc(Cl)c(CCCCc2ccc(S(=O)(=O)F)cc2)c1`: the growth inhibition in experiment [1] is 99.8% (active); in experiment [2] it was 99.8% (active); in experiment [3], 99.2% (active); in experiment [4] it was 99.4% (active); in experiment [5] it was 99.6% (active); in experiment [6] it was 99.8% (active).

Consider `O=C(O)c1cc(C(=O)O)cc(S(=O)(=O)F)c1`, for which the growth inhibition in experiment [1] was 13.5%; in experiment [2], 3.75%; in experiment [3], 19.6%; in experiment [4], 10.6%; in experiment [5], -4.05%; in experiment [6], 7.5%.

Regarding `COc1ccc(C2=CC3=CCC4C(CCC5(C)C(O)CCC45)C3(C)CC2)s1` (centres undefined), the growth inhibition in experiment [1] was 19.2%; in experiment [2], 11.7%; in experiment [3], 29.6%; in experiment [4], -0.6%; in experiment [5], -0.1%; in experiment [6], 26.1%.

On to `C[N+](C)=c1nc(N2CCc3ccccc3C2)ss1`, for which the growth inhibition was 27% in experiment [1]; 37% in experiment [2]; 26.4% in experiment [3]; -19.4% in experiment [4]; 12.1% in experiment [5]; 47.7% in experiment [6].

For `CCC[CH2][Pb]([CH2]CCC)([CH2]CCC)[O]C(C)=O`, the growth inhibition in experiment [1] is 9.6%; in experiment [2] it was -7.95%; in experiment [3], 16.1%; in experiment [4], 25.1%; in experiment [5], 25%; in experiment [6], 13.3%.

Turning to `O=[N+]([O-])c1ccc(/C=C/C=C\c2ccc(S(=O)(=O)F)cc2Cl)cc1`, the growth inhibition in experiment [1] is 2.55%; in experiment [2], 25.2%; in experiment [3], 16%; in experiment [4] it was 1.85%; in experiment [5], 10.2%; in experiment [6], 16.3%.
